Active and inactive are the calls of the source.
Experiments:
[1] = test system: Human papillomavirus type 1a protein E7 (residues 44-93); experiment: small molecules binding HPV E7 44-93 – biochemical, small-molecule microarray, residues 44-93, 635 nm fluorescence, primary screen (AID 1108); settings: fluorescence 635 nm, higher = more signal;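 note: E7 fragment applied at 1 µg/mL in TBST for 1 h at 4 C; score combines spot fluorescence with its signal to noise ratio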
[2] = hepatitis C replication reporter changes, two-sided – Huh7 cells, luciferase reporter, HCV replication inhibitor project, primary screen (AID 1109); settings: Huh7 HCV replicon luciferase reporter, 48 h; higher = more signal;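 note: huh7 hepatoma cells harbouring a luciferase neomycin HCV replicon reporter; luciferase luminescence as measure of HCV replicon replication; test concentration not given here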
[3] = biological target: Left-right determination factor 2 (Homo sapiens) (UniProt O00292); experiment: small molecules binding LEFTY2 protein – biochemical, small-molecule microarray, 635 nm fluorescence scan, primary screen (AID 1110); settings: higher = more signal
[4] = biological target: Calmodulin-1 (Homo sapiens) (UniProt P0DP23); experiment: small molecules binding calmodulin-1 with EGTA – biochemical, small-molecule microarray, Cy5-labelled CALM1, profiling panel (AID 1111); settings: Cy5-CALM1 binding fluorescence, higher = more signal;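 note: labelled calmodulin applied in Tris saline Tween buffer holding calcium plus EGTA and DTT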
[5] = biological target: Calmodulin-1 (Homo sapiens) (UniProt P0DP23); experiment: small molecules binding Ca-loaded calmodulin-1 – biochemical, small-molecule microarray, Cy5-labelled CALM1, plus calcium, artefact control for SMM control-protein annotation, profiling panel (AID 1112); settings: Cy5-CALM1 binding fluorescence, higher = more signal;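 note: score merges spot fluorescence with signal to noise from triplicate slides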
[6] = probe aWnt5a binding to arrayed compounds – biochemical, biotinylated probe, 635/667 nm fluorescence, primary screen (AID 1113); settings: small-molecule microarray, higher = more signal;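 note: score merges 667 nm fluorescence intensity with signal-to-noise per printed feature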
[7] = probe aShh binding to arrayed compounds – biochemical, biotinylated probe, 635/667 nm fluorescence, primary screen (AID 1114); settings: small-molecule microarray, higher = more signal;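 note: probe is biotin-labelled aShh protein from a stem cell growth factor screen; measures binding of labelled protein to compounds printed on the slide; score merges feature fluorescence at 667 nm with signal-to-noise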
[8] = probe aNog binding to arrayed compounds – biochemical, biotinylated probe, 635/667 nm fluorescence, primary screen (AID 1115); settings: small-molecule microarray, higher = more signal;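 note: probe is biotinylated aNog protein used at 0.15 µg/mL for 1 h at 4 C; z-score combines 667 nm fluorescence of each spot with its signal to noise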
[9] = biological target: Torsin-1A-interacting protein 1 (Homo sapiens) (UniProt Q5JTV8); experiment: compound microarray binding of lysate hLAP1 – cell lysate, small-molecule microarray, COS7 lysate, 635/667 nm fluorescence, primary screen (AID 1116); settings: 635 nm fluorescence, higher = more signal
[10] = biological target: Alpha-bungarotoxin (Bungarus multicinctus) (UniProt P60615); experiment: compounds binding labelled alpha-BTX control protein – biochemical, small-molecule microarray, Alexa647 label, 635/667 nm fluorescence, artefact control for SMM control protein annotation, profiling panel (AID 1117); settings: alpha-BTX-A647 binding fluorescence, higher = more signal
[11] = biological target: Albumin (Bos taurus) (UniProt P02769); experiment: compounds binding labelled BSA control protein – biochemical, small-molecule microarray, Alexa647 label, 635/667 nm fluorescence, artefact control for SMM control protein annotation, profiling panel (AID 1118); settings: BSA-A647 binding, fluorescence 635 nm, higher = more signal;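 note: score merges 667 nm emission intensity and signal-to-noise per printed compound spot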
[12] = probe aXIP binding to arrayed compounds – biochemical, NeuroSMM set, 635/667 nm fluorescence, primary screen (AID 1119); settings: small-molecule microarray, higher = more signal, called active from +8 up or from −8 down;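 note: probe is the protein aXip251-270 applied at 1 µg/mL to compound-printed slides; binding of probe to printed compounds measured as 667 nm fluorescence plus signal to noise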
[13] = probe aNOTCH3 binding on compound microarray – biochemical, small-molecule microarray, 635/667 nm fluorescence, primary screen (AID 1120); settings: higher = more signal;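 note: probe is a biotin-tagged antibody raised against NOTCH3 rather than NOTCH3 protein; score merges spot fluorescence near 667 nm with spot signal to noise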
[14] = probe aNOTCH2 binding on compound microarray – biochemical, small-molecule microarray, 635/667 nm fluorescence, primary screen (AID 1121); settings: higher = more signal;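 note: score merges feature fluorescence read at 667 nm with its signal to noise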
[15] = biological target: Carbonic anhydrase 2 (Homo sapiens) (UniProt P00918); experiment: compounds binding carbonic anhydrase 2 – biochemical, small-molecule microarray, Alexa647-labelled CAII, profiling panel (AID 1122); settings: CAII-A647 binding fluorescence, higher = more signal
[16] = COS7 lysate on small-molecule microarray, probe aHis, 635 nm (AID 1123); settings: COS7 cell lysate, fluorescence, higher = more signal;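 note: z-score combines 667nm fluorescence intensity with signal-to-noise per printed compound spot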
[17] = probe aLAP1 signal on lysate-treated microarray – cell lysate, small-molecule microarray, COS7 lysate, primary screen (AID 1124); settings: probe aLAP1, fluorescence, higher = more signal;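 note: lysate comes from COS7 cells expressing LAP1 and is applied at 0.3 µg/mL; score merges spot fluorescence near 667 nm with signal-to-noise over triplicate slides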
[18] = test system: Sam68 (KHDRBS1); experiment: compounds binding KHDRBS1 protein – biochemical, small-molecule microarray, 635 nm fluorescence, primary screen (AID 1125); settings: higher = more signal;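 note: score merges 667 nm channel intensity with signal to noise over triplicate slides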
[19] = test system: Chordin-like protein 2 (CHRDL2); experiment: compounds binding chordin-like 2 – biochemical, small-molecule microarray, 635 nm fluorescence, primary screen (AID 1126); settings: fluorescence 635 nm, higher = more signal;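 note: printed compound slides probed with Chrdl2 protein at 4 µg/mL for 1 h at 4 C; score merges 667 nm emission intensity with signal to noise over three replicate slides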
[20] = biological target: Concanavalin-A (Canavalia ensiformis) (UniProt P02866); experiment: compounds binding concanavalin A lectin – biochemical, small-molecule microarray, Alexa647 label, 635 nm, artefact control for SMM control protein annotation, primary screen (AID 1127); settings: ConA-A647 binding fluorescence, higher = more signal;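 note: z combines 667 nm emission intensity with signal-to-noise across three replicate slides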
Concanavalin-A (Canavalia ensiformis), sequence (P02866 whole entry, looked up): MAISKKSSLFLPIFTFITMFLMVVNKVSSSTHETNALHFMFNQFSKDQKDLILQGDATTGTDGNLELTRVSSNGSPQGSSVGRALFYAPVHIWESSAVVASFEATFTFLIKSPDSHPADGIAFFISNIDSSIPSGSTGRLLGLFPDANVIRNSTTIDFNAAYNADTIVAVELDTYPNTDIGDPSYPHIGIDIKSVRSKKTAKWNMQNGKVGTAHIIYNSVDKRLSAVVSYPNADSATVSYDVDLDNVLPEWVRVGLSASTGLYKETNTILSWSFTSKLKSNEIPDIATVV

Albumin (Bos taurus), sequence (P02769 whole entry, looked up): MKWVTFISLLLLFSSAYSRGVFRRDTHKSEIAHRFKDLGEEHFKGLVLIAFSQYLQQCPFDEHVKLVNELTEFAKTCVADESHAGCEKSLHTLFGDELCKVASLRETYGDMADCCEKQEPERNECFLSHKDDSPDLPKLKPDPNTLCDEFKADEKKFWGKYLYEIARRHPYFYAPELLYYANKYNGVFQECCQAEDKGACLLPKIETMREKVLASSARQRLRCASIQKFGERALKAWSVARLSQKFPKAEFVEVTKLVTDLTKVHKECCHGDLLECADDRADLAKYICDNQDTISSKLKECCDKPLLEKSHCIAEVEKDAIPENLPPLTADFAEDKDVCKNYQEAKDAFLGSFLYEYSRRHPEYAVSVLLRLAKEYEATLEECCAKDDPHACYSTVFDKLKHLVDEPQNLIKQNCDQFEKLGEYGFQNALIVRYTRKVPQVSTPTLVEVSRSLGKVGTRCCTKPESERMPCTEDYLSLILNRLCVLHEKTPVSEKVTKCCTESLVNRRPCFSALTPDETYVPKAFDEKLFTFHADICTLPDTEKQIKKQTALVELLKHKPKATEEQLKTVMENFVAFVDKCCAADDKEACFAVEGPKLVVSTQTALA
Torsin-1A-interacting protein 1 (Homo sapiens), sequence (Q5JTV8 whole entry, looked up): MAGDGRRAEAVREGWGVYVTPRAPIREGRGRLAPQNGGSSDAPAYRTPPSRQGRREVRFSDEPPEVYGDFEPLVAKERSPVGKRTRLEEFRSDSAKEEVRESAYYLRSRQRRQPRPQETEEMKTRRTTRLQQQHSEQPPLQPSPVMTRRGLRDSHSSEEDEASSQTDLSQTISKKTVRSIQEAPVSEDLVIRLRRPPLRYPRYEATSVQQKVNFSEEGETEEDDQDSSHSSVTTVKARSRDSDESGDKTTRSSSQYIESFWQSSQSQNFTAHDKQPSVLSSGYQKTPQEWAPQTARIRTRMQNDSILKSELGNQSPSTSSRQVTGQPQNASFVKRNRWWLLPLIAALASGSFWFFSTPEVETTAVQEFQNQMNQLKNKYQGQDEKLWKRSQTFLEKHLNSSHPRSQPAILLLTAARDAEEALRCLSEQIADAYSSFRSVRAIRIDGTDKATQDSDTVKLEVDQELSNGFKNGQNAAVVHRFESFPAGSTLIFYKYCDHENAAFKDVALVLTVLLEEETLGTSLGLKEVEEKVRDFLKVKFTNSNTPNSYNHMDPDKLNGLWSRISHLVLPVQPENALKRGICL
Alpha-bungarotoxin (Bungarus multicinctus), sequence (P60615 whole entry, looked up): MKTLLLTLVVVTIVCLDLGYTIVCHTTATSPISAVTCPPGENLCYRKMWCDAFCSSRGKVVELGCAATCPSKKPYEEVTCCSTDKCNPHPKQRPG
Left-right determination factor 2 (Homo sapiens), sequence (O00292 whole entry, looked up): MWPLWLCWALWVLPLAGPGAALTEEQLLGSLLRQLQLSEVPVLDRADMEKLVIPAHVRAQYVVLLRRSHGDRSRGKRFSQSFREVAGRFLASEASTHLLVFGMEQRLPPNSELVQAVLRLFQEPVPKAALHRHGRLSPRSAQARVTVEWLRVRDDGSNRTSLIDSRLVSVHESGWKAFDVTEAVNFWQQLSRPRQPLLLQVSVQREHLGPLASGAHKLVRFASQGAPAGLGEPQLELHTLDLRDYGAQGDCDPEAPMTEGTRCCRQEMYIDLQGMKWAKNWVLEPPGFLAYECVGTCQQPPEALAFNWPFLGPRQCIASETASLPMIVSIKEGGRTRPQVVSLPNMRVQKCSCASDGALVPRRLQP

Row | SMILES | composite z-score [1] | z-score [2] | composite z-score [3] | composite z-score [4] | composite z-score [5] | composite z-score [6] | composite z-score [7] | composite z-score [8] | composite z-score [9] | composite z-score [10] | composite z-score [11] | composite Z-score [12] | composite z-score [13] | composite z-score [14] | composite z-score [15] | composite z-score [16] | composite z-score [17] | composite z-score [18] | composite z-score [19] | composite z-score [20]
1 | C=CCC(OC(C)=O)[C@@H]1[C@@H](N(Cc2ccc(-c3ccccc3)cc2)C(=O)Cc2ccc(F)cc2)c2cc(OCCCO)ccc2N1C(=O)c1ccc2ccccc2n1 (stereo not given in full) | -0.689 | -0.213 | -0.456 | 0.168 | 0.72 | -0.0125 | -0.206 | -0.395 | 0.79 | 0.414 | 0.59 | -1.01 (inactive) | 0.0653 | -0.0796 | -0.161 | 0.164 | 0.0508 | -0.0112 | 0.255 | -0.526
2 | CC(=CC1CCCCC1)[C@@H](NC(=O)c1ccc(C(F)(F)F)cc1)c1ccc(-c2ccccc2)cc1 | -0.778 | -1.04 | -0.886 | 0.605 | 0.636 | -0.0735 | 0.151 | 0.506 | -0.204 | 0.48 | 0.938 | -0.193 (inactive) | -0.0311 | 0.0181 | -0.0824 | -0.261 | -0.223 | -0.946 | -0.371 | -0.0536
3 | CCOC(=O)C1=CCC(c2ccc([N+](=O)[O-])cc2)N(S(=O)(=O)c2ccc(C)cc2)C1 (stereo not given) | 1.08 | -2.35 | -0.087 | 0.279 | 0.548 | -0.0644 | 0.138 | 0.61 | 0.304 | 0.159 | 0.261 | 0.448 (inactive) | 0.0351 | -0.0439 | 0.408 | 1.12 | 0.279 | 0.377 | -0.0439 | 0.666
4 | O=C1C2C=CC(C(O)c3cccs3)N(Nc3ccccc3F)C2C(=O)N1c1ccccc1 (stereo not given) | 0.749 | 0.124 | -0.0883 | 0.0073 | -0.65 | 0.0633 | 0.0723 | -0.126 | 0.543 | 0.825 | 0.512 | -0.413 (inactive) | -0.0728 | -0.181 | 0.419 | 1.55 | 0.118 | 0.794 | -0.399 | 0.653
5 | CCOC(=O)C[C@H]1[C@H](OC(=O)c2ccc(-c3ccccc3)cc2)[C@@H](NC(=O)c2ccc3ccccc3c2)c2cc(OCCCO)ccc2N1C(=O)Cc1ccc(OC)cc1 | 0.758 | -0.983 | 0.0216 | 0.868 | 0.171 | -0.001 | 0.151 | -0.0209 | 0.15 | 0.0773 | 0.605 | -0.608 (inactive) | -0.063 | -0.11 | -0.0752 | 0.484 | 0.188 | 0.41 | -0.887 | -0.101
6 | C=CC[C@@]1(C(=O)N2CCOCC2)N=C(c2ccc(OCCCO)cc2)O[C@@H]1c1ccccc1N=[N+]=[N-] | 1.45 | -1.82 | 0.37 | 1.83 | 0.904 | 0.171 | -0.043 | 1.82 | 1.47 | 1.8 | 0.872 | -0.885 (inactive) | 0.364 | 0.0753 | 0.419 | 2.43 | 1 | 1.29 | -0.142 | 1.09
7 | [N-]=[N+]=NCc1ccccc1C[C@]1(C(=O)O)N=C(c2ccc(OCCCO)cc2)O[C@H]1c1ccccc1 | 0.903 | -0.748 | -1.18 | 1.17 | 0.671 | -0.096 | -0.0626 | 1.29 | 3.14 | 0.966 | 0.954 | -0.37 (inactive) | -0.0414 | -0.0633 | 0.685 | 1.79 | 0.249 | 0.52 | -0.741 | 1.11
8 | O=C1C[C@]2(c3ccc([N+](=O)[O-])cc3)C(=O)N(CC(F)(F)F)c3cc(CO)ccc3[C@H]2N1CC12CC3CC(CC(C3)C1)C2 | 0.193 | -0.156 | -0.211 | -0.28 | -0.285 | -0.147 | -0.229 | -0.364 | -0.371 | 0.224 | -0.0746 | -0.171 (inactive) | -0.0362 | -0.168 | 0.499 | 1.15 | -0.221 | -0.0575 | 0.167 | 0.556
9 | [N-]=[N+]=NCc1ccccc1[C@@H]1OC(c2ccc(OCCCO)cc2)=N[C@]1(Cc1ccccc1N=[N+]=[N-])C(=O)NCc1ccccc1 | 1.33 | -1.64 | 0.374 | 1.34 | 0.12 | -0.138 | -0.221 | -0.447 | 1.4 | 0.158 | 0.753 | -0.0079 (inactive) | 0.111 | 0.0427 | 0.42 | 1.25 | 0.272 | 1.26 | 0.16 | 0.815
10 | Cc1ccc([C@H]2[C@H](C(=O)O)[C@H](Sc3ccccc3)[C@@H](C(C)C)N2S(=O)(=O)c2ccc(C)cc2)cc1 | 1.41 | -0.981 | 0.314 | 1.36 | 0.904 | 0.0718 | -0.0709 | -0.528 | 0.759 | 0.715 | 0.907 | 0.497 (inactive) | 0.249 | 0.0303 | 0.66 | 2.25 | 0.722 | 1.31 | -0.299 | 1.09
11 | C=C[C@@H](COC(C)=O)N(Cc1ccccc1[N+](=O)[O-])S(=O)(=O)c1ccc(Br)cc1 | 1.08 | -1.86 | 1.02 | 0.198 | -0.0348 | -0.0185 | -0.0192 | -0.56 | 0.954 | 0.864 | 0.138 | 1.55 (inactive) | 0.122 | 0.181 | 0.659 | -0.0383 | 0.343 | 0.92 | 1.32 | 0.602

Reference: PubChem BioAssay
